Results on seven compounds are retold here after ChEMBL document CHEMBL1961873, “Compounds: GSK PKIS; Assays: Nanosyn kinase panel” (2012).

In test [1] the target is Calcium/calmodulin-dependent protein kinase type II subunit alpha (Homo sapiens) (UniProt Q9UQM7). Conditions: at 1 µM.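 Note: reported value is a mean percent inhibition of CAMK2A.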
Test [2] has as its target Calcium/calmodulin-dependent protein kinase type II subunit delta (Homo sapiens) (UniProt Q13557). Conditions: at 0.1 µM.
The target is the same in test [3]. Conditions: at 1 µM.
In test [4] the target is T1, Calcium/calmodulin-dependent protein kinase type IV (Homo sapiens) (UniProt Q16566).
T1 sequence (whole entry): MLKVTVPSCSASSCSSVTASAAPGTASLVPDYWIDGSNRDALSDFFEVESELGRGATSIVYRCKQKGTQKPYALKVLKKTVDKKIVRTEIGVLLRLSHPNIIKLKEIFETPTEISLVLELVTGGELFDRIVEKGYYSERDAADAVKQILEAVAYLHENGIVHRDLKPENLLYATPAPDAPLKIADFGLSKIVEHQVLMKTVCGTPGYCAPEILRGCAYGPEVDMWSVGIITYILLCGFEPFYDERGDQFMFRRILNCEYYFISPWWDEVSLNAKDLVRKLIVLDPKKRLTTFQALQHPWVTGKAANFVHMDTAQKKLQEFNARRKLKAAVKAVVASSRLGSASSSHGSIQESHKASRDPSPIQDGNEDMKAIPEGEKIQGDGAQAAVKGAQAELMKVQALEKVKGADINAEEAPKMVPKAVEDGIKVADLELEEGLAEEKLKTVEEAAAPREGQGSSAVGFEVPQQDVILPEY
Conditions: at 0.1 µM.

In test [5] the target is T1, Calcium/calmodulin-dependent protein kinase type IV (Homo sapiens). The note with it: at 1 µM.
The target in test [6] is T2, Serine/threonine-protein kinase Chk1 (Homo sapiens) (UniProt O14757).
T2 sequence (whole entry): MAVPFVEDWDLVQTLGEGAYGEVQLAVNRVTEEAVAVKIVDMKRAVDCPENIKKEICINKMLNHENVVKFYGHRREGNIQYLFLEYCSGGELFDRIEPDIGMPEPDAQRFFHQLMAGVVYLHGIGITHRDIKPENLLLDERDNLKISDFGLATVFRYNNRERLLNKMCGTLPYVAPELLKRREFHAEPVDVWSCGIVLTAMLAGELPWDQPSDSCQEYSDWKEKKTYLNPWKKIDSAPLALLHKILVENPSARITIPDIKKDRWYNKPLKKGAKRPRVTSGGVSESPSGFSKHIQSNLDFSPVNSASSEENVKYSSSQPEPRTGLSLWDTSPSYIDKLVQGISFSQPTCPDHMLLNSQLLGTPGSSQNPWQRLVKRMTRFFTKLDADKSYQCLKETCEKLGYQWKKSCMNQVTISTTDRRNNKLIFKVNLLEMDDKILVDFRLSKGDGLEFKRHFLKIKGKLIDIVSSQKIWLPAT
The note with it: at 0.1 µM.

The target in test [7] is T2, Serine/threonine-protein kinase Chk1 (Homo sapiens). The note with it: at 1 µM.
Test [8] has as its target Serine/threonine-protein kinase Chk2 (Homo sapiens) (UniProt O96017). Conditions: at 0.1 µM.
The target is the same in test [9]. Conditions: at 1 µM.
Test [10] concerns the target Death-associated protein kinase 1 (Homo sapiens) (UniProt P53355). The note with it: at 0.1 µM.
Test [11] has the same target. The note with it: at 1 µM.
Test [12] has as its target T3, Serine/threonine-protein kinase DCLK2 (Homo sapiens) (UniProt Q8N568).
T3 sequence (whole entry): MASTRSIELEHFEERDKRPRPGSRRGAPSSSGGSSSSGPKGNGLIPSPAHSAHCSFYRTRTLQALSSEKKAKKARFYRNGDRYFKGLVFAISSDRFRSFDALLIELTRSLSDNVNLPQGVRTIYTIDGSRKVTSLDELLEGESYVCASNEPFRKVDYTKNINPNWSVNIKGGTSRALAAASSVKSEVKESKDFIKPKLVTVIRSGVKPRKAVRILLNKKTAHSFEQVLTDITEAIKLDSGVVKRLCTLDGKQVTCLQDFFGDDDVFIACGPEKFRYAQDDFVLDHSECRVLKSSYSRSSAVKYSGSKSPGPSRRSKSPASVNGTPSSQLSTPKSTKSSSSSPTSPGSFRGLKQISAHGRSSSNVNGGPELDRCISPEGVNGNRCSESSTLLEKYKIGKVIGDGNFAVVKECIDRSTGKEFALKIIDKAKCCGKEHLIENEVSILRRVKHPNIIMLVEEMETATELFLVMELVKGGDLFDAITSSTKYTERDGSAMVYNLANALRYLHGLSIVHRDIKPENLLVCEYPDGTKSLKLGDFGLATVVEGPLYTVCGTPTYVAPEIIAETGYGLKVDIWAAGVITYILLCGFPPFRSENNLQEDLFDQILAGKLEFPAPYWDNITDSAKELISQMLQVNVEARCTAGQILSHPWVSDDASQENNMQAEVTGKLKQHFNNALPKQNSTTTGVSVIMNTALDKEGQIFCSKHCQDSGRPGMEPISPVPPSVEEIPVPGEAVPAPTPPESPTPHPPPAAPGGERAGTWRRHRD
The note with it: at 0.1 µM.

The target in test [13] is T3, Serine/threonine-protein kinase DCLK2 (Homo sapiens). Conditions: at 1 µM.
Test [14] deals with MAP kinase-activated protein kinase 2 (Homo sapiens) (UniProt P49137). Conditions: at 0.1 µM.
Sequence of MAP kinase-activated protein kinase 2 (Homo sapiens) (P49137 whole entry, looked up): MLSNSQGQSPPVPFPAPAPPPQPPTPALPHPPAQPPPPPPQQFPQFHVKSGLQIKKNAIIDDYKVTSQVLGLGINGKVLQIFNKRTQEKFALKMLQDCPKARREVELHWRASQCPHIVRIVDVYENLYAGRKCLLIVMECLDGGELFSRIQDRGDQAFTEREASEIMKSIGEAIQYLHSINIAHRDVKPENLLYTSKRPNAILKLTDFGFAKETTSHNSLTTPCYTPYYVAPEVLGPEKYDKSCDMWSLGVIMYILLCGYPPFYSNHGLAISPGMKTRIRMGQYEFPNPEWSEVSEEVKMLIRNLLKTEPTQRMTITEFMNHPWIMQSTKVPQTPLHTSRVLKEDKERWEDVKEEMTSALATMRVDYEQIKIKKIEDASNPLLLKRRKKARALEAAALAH
The target is the same in test [15]. The note with it: at 1 µM.
Test [16] addresses MAP kinase-activated protein kinase 3 (Homo sapiens) (UniProt Q16644). Conditions: at 0.1 µM.
For test [17] the target is unchanged. The note with it: at 1 µM.
Test [18] addresses Serine/threonine-protein kinase MARK1 (Homo sapiens) (UniProt Q9P0L2). Conditions: at 0.1 µM.
The target is the same in test [19]. The note with it: at 1 µM.
For test [20], the target named is MAP/microtubule affinity-regulating kinase 3 (Homo sapiens) (UniProt P27448). The note with it: at 0.1 µM.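 Note: mean percent inhibition of MARK3 kinase activity, measured within the GSK PKIS screening panel.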
Sequence of MAP/microtubule affinity-regulating kinase 3 (Homo sapiens) (P27448 whole entry, looked up): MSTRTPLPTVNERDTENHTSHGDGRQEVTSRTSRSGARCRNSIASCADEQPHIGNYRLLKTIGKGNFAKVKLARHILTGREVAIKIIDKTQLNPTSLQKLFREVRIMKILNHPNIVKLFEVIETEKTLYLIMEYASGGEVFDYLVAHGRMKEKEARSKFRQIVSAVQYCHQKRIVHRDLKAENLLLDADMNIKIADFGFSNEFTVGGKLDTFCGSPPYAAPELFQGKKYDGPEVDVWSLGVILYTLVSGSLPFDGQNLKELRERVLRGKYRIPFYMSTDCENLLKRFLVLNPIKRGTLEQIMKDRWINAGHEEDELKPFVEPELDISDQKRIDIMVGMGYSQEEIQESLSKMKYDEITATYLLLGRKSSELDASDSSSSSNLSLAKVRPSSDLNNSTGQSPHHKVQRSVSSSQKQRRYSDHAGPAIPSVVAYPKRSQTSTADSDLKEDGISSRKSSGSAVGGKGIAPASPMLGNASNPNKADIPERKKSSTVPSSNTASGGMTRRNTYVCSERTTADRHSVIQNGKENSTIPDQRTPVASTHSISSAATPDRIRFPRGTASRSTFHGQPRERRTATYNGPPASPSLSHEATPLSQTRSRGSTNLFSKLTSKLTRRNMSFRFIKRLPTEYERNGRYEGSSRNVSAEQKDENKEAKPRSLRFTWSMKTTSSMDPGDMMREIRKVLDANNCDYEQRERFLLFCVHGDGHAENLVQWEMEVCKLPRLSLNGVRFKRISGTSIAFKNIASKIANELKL

Sequence of MAP kinase-activated protein kinase 3 (Homo sapiens) (Q16644 whole entry, looked up): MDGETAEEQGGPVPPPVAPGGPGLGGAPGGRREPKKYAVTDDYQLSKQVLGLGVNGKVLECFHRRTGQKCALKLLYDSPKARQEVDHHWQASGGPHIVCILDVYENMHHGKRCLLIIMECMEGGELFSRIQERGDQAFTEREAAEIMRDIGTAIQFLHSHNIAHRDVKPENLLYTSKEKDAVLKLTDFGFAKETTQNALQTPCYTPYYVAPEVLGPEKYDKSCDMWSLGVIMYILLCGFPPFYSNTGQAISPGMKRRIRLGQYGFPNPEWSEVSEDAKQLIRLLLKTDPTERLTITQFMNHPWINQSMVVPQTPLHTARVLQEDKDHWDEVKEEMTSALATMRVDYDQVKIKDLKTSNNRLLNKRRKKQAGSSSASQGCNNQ
Sequence of Calcium/calmodulin-dependent protein kinase type II subunit alpha (Homo sapiens) (Q9UQM7 whole entry): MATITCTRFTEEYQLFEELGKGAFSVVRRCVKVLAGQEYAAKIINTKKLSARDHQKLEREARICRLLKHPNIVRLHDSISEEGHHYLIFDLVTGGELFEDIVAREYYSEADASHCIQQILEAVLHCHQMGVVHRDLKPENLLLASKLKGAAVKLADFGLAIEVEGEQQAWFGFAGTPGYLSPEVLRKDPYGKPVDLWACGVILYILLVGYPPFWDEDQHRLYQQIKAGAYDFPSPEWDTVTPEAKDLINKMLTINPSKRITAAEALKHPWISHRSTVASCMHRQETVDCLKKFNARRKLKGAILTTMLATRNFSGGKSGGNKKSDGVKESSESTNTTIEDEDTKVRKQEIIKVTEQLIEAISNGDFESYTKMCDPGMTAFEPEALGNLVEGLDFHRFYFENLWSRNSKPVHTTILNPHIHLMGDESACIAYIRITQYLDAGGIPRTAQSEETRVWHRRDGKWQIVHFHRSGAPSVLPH
Sequence of Serine/threonine-protein kinase Chk2 (Homo sapiens) (O96017 whole entry): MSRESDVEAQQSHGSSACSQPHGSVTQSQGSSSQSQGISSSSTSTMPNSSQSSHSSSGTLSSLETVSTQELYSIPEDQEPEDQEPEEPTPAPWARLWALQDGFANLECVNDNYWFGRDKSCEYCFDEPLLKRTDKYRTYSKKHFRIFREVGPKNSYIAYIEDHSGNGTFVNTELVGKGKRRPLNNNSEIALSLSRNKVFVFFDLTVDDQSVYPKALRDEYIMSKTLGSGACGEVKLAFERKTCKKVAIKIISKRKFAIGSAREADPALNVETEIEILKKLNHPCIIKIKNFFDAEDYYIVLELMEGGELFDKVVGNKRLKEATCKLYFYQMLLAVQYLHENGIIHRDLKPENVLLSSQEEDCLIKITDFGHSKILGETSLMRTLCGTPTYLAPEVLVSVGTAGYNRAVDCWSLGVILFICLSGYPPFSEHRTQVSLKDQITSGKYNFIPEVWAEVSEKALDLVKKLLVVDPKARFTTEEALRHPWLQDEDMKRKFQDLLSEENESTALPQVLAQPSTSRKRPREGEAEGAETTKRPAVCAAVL
Sequence of Calcium/calmodulin-dependent protein kinase type II subunit delta (Homo sapiens) (Q13557 whole entry): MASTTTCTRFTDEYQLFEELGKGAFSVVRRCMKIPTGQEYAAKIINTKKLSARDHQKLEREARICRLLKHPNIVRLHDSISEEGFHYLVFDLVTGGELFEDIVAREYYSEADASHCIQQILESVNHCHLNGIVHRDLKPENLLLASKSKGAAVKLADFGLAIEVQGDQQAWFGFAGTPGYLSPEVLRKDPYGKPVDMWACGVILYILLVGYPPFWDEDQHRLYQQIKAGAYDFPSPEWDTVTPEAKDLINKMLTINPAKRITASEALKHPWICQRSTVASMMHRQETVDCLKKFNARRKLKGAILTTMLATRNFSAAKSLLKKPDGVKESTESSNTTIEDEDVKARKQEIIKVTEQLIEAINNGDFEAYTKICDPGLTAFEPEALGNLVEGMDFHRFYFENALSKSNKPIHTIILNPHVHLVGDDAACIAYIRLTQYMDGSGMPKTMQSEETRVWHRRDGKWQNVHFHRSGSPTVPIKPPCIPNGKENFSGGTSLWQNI
Sequence of Serine/threonine-protein kinase MARK1 (Homo sapiens) (Q9P0L2 whole entry, looked up): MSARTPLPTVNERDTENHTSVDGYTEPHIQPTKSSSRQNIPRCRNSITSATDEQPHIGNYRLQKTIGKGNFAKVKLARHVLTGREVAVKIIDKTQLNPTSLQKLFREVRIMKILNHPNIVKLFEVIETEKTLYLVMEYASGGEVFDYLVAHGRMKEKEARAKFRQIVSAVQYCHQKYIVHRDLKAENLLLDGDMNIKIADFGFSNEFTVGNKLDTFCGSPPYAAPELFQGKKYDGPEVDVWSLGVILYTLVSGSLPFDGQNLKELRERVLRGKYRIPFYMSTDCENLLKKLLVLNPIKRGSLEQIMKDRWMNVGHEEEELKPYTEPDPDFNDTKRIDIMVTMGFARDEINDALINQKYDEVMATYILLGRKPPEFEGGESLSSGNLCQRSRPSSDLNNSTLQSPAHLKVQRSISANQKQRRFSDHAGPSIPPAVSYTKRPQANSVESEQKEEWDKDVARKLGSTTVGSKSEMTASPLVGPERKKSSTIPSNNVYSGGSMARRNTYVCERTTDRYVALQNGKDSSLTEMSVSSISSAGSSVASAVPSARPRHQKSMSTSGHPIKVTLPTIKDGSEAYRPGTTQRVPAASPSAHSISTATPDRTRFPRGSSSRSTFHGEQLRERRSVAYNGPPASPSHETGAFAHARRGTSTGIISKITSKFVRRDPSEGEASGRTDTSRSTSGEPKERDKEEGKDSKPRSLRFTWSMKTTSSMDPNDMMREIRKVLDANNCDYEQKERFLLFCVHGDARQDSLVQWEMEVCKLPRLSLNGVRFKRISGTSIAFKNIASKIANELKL

On to `COc1ccc(-c2cc(-c3c[nH]nc3-c3ccccn3)ccn2)cc1`, for which the inhibition in test [1] was 6.7%; in test [2] it was 3.82%; in test [3] it was 3.97%; in [4], -2.15%; in test [5], -3.38%; in test [6], 3.08%. Besides, the inhibition came to 6.57% in test [7]; 3.42% in [8]; 4.49% in test [9]; 5.21% in test [10]; 6.22% in test [11]; 2.08% in test [12]. The inhibition in [13] is 0.82%; in test [14] it was 2.82%; in test [15], 2.73%; in [16], 6.42%; in test [17], 14%; in test [18], 5.2%. The inhibition amounted to 7.25% in test [19] and 5.15% in test [20].
Take `COc1cccc(-c2c[nH]c3c(N/N=C/c4ccncc4)ncnc23)c1`: the inhibition in [1] amounted to 6.66%; in [2], 3.84%; in test [3] it was 15.2%; in test [4], 1.55%; in test [5] it was 4.18%; in test [6] it was 7.71%. For the same compound, the inhibition in test [7] is 11.3%; in test [8], 5.73%; in [9], 6.91%; in test [10], 9.18%; in [11], 11.2%; in test [12] it was 1.17%. For the same compound, the inhibition stood at 8.13% in [13]; 2.94% in test [14]; 3.56% in [15]; 9.72% in test [16]; 11.1% in test [17]; 2.74% in test [18]. Also, the inhibition is 8.15% in [19] and 6.06% in test [20].
As to `CC(=O)NCc1cccc(C#Cc2cncnc2Nc2ccc(OCc3cccc(F)c3)c(Cl)c2)c1`, the inhibition in test [1] was -0.5%; in test [2], 0.37%; in [3], 1.1%; in test [4], 1.04%; in test [5] it was 2.01%; in test [6], -3.2%. The inhibition in test [7] is -4.26%; in test [8], -4.58%; in test [9], -3.41%; in [10], -6.93%; in [11], -8.59%; in [12] it was 1.43%. Besides, the inhibition in test [13] was 6.49%; in test [14], -2.58%; in [15] it was -3.05%; in test [16], -4.92%; in test [17], -5.42%; in [18], 1.88%. The inhibition in test [19] was 2.89%; in test [20], 1.71%.
Consider `N#Cc1c(NC(=O)c2ccc(F)cc2)sc2c1CCCC2`, for which the inhibition in test [1] is -0.01%; in [2], 0.08%; in test [3], 0.72%; in test [4] it was -0.9%; in test [5], 2.49%; in test [6], 0.15%. Moreover, the inhibition is 0.56% in test [7]; -0.21% in [8]; 0.73% in [9]; 0.39% in test [10]; 0.36% in [11]; 0% in [12]. Further, the inhibition in test [13] is 5.74%; in test [14], 0.34%; in test [15], -0.56%; in [16], 0.8%; in test [17] it was 0.7%; in test [18], 1.17%. Further, the inhibition was 0.93% in test [19] and -0.62% in test [20].
`COc1ccc2c(-c3ccnc(Nc4cccc(OC(F)(F)F)c4)n3)cnn2n1`: the inhibition in test [1] was 3.59%; in test [2], 2.75%; in [3], 5.82%; in test [4] it was -0.96%; in test [5] it was -0.82%; in test [6], 3.59%. The inhibition in [7] was 5.26%; in [8] it was 3.11%; in test [9], 5.21%; in test [10] it was 5.2%; in test [11], 5.37%; in [12], 0.72%. Besides, the inhibition in test [13] stood at 0.97%; in [14], 2.32%; in test [15] it was 2.88%; in [16], 4.5%; in test [17] it was 5.2%; in test [18] it was 2.92%. The inhibition in test [19] stood at 6.68%; in [20], 0.91%.
For `COc1ccc(-c2oc3ncnc(N)c3c2-c2ccc(NC(=O)Nc3cc(C(F)(F)F)ccc3F)cc2)cc1`, the inhibition is 16.9% in [1]; 6.01% in test [2]; 21.5% in test [3]; 0.6% in [4]; 13.4% in test [5]; 8.35% in [6]. Further, the inhibition in test [7] stood at 6.88%; in test [8], 2.06%; in test [9] it was 3.88%; in test [10], 5.33%; in [11], 4.78%; in [12], 1.65%. In addition, the inhibition turned out to be 6.21% in [13]; 2.26% in test [14]; 2.83% in test [15]; 4.08% in test [16]; 16.3% in [17]; 3.02% in test [18]. Moreover, the inhibition came out at 6.8% in [19] and 0.75% in test [20].
In the case of `Fc1cccc(COc2ccc(Nc3ncnc4sc(-c5ccco5)cc34)cc2Cl)c1`, the inhibition in test [1] is -2.48%; in test [2], 3.02%; in test [3] it was 1.67%; in test [4], -1.87%; in test [5], -2.46%; in test [6], 10.1%. The inhibition was 12.5% in [7]; 7.63% in test [8]; 8.84% in [9]; 13.2% in test [10]; 11.1% in [11]; -1.11% in test [12]. The inhibition in test [13] was determined as 4.98%; in test [14], 5.73%; in [15], 4.4%; in test [16], 9.64%; in [17], 11%; in test [18] it was 2.72%. For the same compound, the inhibition turned out to be 5.69% in test [19] and 3.1% in test [20].

As usually defined, the inhibition is the drop in the measured response relative to a control, in per cent.
